Measurements: the supplement of paper PMC4466140

What follows are binders tested against ScBbc1 (assay: SPOT peptide array binding signal intensity (averaged, normalized) (arbitrary units (background-subtracted, floor 0; scale differs between SH3 domains)); higher = stronger binding of the SH3 domain to the peptide).
How it was run: (§1)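 Binding signal is given in arbitrary units that differ between domains and is the normalized, background-subtracted spot intensity averaged across replicates. Each GST-SH3 fusion from one of four yeast species was made in E. coli BL21(DE3), purified on glutathione Sepharose and incubated at 10 μg/ml overnight at 4°C on cellulose-bound synthetic 15-mer peptides in which cysteines were replaced by serines. Detection used anti-GST antibody, an HRP anti-mouse secondary and luminol, followed by imaging and Genespotter quantification.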
With DKSRPPRPPPKPLHL the “SPOT peptide array binding signal intensity” value was 14.5.

These binders were tested against ScBem1-D1 in the same assay as above.
How it was run: as §1
In the case of DKSRPPRPPPKPLHL, the “SPOT peptide array binding signal intensity” value is reported as no more than 0.

These binders were tested against ScBzz1-D1 in the same assay as above.
How it was run: as §1
For DKSRPPRPPPKPLHL, the “SPOT peptide array binding signal intensity” value was 118.

Each binder was assayed against ScBzz1-D2 in the same assay as above.
How it was run: as §1
DKSRPPRPPPKPLHL was tested, and the “SPOT peptide array binding signal intensity” value was 3.

These binders were tested against ScCyk3 in the same assay as above.
How it was run: as §1
For DKSRPPRPPPKPLHL, the “SPOT peptide array binding signal intensity” value was no more than 0.

What follows are binders tested against ScFus1 in the same assay as above.
How it was run: as §1
DKSRPPRPPPKPLHL was tested, and the “SPOT peptide array binding signal intensity” value was no more than 0.

Each binder was assayed against ScHof1 in the same assay as above.
How it was run: as §1
DKSRPPRPPPKPLHL was tested, and the “SPOT peptide array binding signal intensity” value was 0.5.

These binders were tested against ScHse1 in the same assay as above.
How it was run: as §1
DKSRPPRPPPKPLHL was tested, and the “SPOT peptide array binding signal intensity” value was no more than 0.

What follows are binders tested against ScLsb1 in the same assay as above.
How it was run: as §1
For DKSRPPRPPPKPLHL, the “SPOT peptide array binding signal intensity” value was 210.

What follows are binders tested against ScLsb2 in the same assay as above.
How it was run: as §1
With DKSRPPRPPPKPLHL the “SPOT peptide array binding signal intensity” value was no more than 0.

These binders were tested against ScLsb3 in the same assay as above.
How it was run: as §1
DKSRPPRPPPKPLHL was tested, and the “SPOT peptide array binding signal intensity” value was 1660.

Each binder was assayed against ScLsb4 in the same assay as above.
How it was run: as §1
DKSRPPRPPPKPLHL was tested, and the “SPOT peptide array binding signal intensity” value was 11.

What follows are binders tested against ScMyo3 in the same assay as above.
How it was run: as §1
For DKSRPPRPPPKPLHL, the “SPOT peptide array binding signal intensity” value was 170.

The binders below were run against ScMyo5 in the same assay as above.
How it was run: as §1
For DKSRPPRPPPKPLHL, the “SPOT peptide array binding signal intensity” value was 306.

Each binder was assayed against ScNbp2 in the same assay as above.
How it was run: as §1
For DKSRPPRPPPKPLHL, the “SPOT peptide array binding signal intensity” value was 244.

What follows are binders tested against ScPex13 in the same assay as above.
How it was run: as §1
In the case of DKSRPPRPPPKPLHL, the “SPOT peptide array binding signal intensity” value is reported as 669.

These binders were tested against ScRvs167 in the same assay as above.
How it was run: as §1
In the case of DKSRPPRPPPKPLHL, the “SPOT peptide array binding signal intensity” value is reported as 47.7.

These binders were tested against ScSho1 in the same assay as above.
How it was run: as §1
For DKSRPPRPPPKPLHL, the “SPOT peptide array binding signal intensity” value was 379.

These binders were tested against ScSla1-D1-D2 in the same assay as above.
How it was run: as §1
With DKSRPPRPPPKPLHL the “SPOT peptide array binding signal intensity” value was 83.

These binders were tested against ScSla1-D3 in the same assay as above.
How it was run: as §1
In the case of DKSRPPRPPPKPLHL, the “SPOT peptide array binding signal intensity” value is reported as no more than 0.

Each binder was assayed against SpAbp1-D1 in the same assay as above.
How it was run: as §1
For DKSRPPRPPPKPLHL, the “SPOT peptide array binding signal intensity” value was 1120.

The binders below were run against SpBbc1 in the same assay as above.
How it was run: as §1
DKSRPPRPPPKPLHL was tested, and the “SPOT peptide array binding signal intensity” value was no more than 0.

These binders were tested against SpBzz1-D1 in the same assay as above.
How it was run: as §1
DKSRPPRPPPKPLHL was tested, and the “SPOT peptide array binding signal intensity” value was 684.

These binders were tested against SpBzz1-D2 in the same assay as above.
How it was run: as §1
In the case of DKSRPPRPPPKPLHL, the “SPOT peptide array binding signal intensity” value is reported as 1.5.

These binders were tested against SpCyk3 in the same assay as above.
How it was run: as §1
For DKSRPPRPPPKPLHL, the “SPOT peptide array binding signal intensity” value was 1.

These binders were tested against SpHof1 in the same assay as above.
How it was run: as §1
With DKSRPPRPPPKPLHL the “SPOT peptide array binding signal intensity” value was no more than 0.

These binders were tested against SpHof1-2 in the same assay as above.
How it was run: as §1
With DKSRPPRPPPKPLHL the “SPOT peptide array binding signal intensity” value was no more than 0.

What follows are binders tested against SpHof1-3 in the same assay as above.
How it was run: as §1
In the case of DKSRPPRPPPKPLHL, the “SPOT peptide array binding signal intensity” value is reported as 90.8.

These binders were tested against SpHse1 in the same assay as above.
How it was run: as §1
In the case of DKSRPPRPPPKPLHL, the “SPOT peptide array binding signal intensity” value is reported as 16.8.

These binders were tested against SpLsb1 in the same assay as above.
How it was run: as §1
In the case of DKSRPPRPPPKPLHL, the “SPOT peptide array binding signal intensity” value is reported as 362.

The binders below were run against SpLsb4 in the same assay as above.
How it was run: as §1
With DKSRPPRPPPKPLHL the “SPOT peptide array binding signal intensity” value was 746.

Each binder was assayed against SpMyo1 in the same assay as above.
How it was run: as §1
DKSRPPRPPPKPLHL was tested, and the “SPOT peptide array binding signal intensity” value was 466.

Each binder was assayed against SpNbp2 in the same assay as above.
How it was run: as §1
With DKSRPPRPPPKPLHL the “SPOT peptide array binding signal intensity” value was no more than 0.

The binders below were run against SpPex13 in the same assay as above.
How it was run: as §1
With DKSRPPRPPPKPLHL the “SPOT peptide array binding signal intensity” value was no more than 0.

The binders below were run against SpRvs167 in the same assay as above.
How it was run: as §1
In the case of DKSRPPRPPPKPLHL, the “SPOT peptide array binding signal intensity” value is reported as 276.

What follows are binders tested against SpSla1-D1-D2 in the same assay as above.
How it was run: as §1
DKSRPPRPPPKPLHL was tested, and the “SPOT peptide array binding signal intensity” value was no more than 0.

The binders below were run against SpSla1-D3 in the same assay as above.
How it was run: as §1
For DKSRPPRPPPKPLHL, the “SPOT peptide array binding signal intensity” value was no more than 0.
